# Data: PubChem BioAssay AID463193 (University of Pittsburgh Molecular Library Screening Center, 2010)
# About 1,900 (1%) of roughly 190,000 compounds were called active.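 How the source made its calls: active means percentage of spot-positive cells more than 3 SD above its plate mean, without a fluorescence outlier flag or 80% toxicity; inconclusive means no clear call, values can overlap the other calls; inactive means the rest.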 What follows is part of a selection rich in actives, with near analogues and random picks from the rest.
# Assay: autophagy modulators in MEF cells, primary screen, imaging, high-content, MEF GFP-LC3 (AID 463193);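 on % cells with GFP-LC3 spots: spot-positive cell cutoff set from DMSO-treated cells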;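 on toxicity: cell loss after 18 h compound exposure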
# Conditions: MEF GFP-LC3 puncta imaging, at 10 µM; % cells with GFP-LC3 spots: stronger effect = higher value; toxicity: measured here: cell loss, nuclei count
SMILES,% cells with GFP-LC3 spots,toxicity [%]
O=C(Cn1cc2c(n1)CCCCC2)NCCN1CCOCC1,5.99% (inactive),-2.07
O=C(CCn1c(SCC(=O)c2ccccc2)nc2ccccc2c1=O)NCc1ccc(F)cc1,5.36% (inactive),4.33
N#Cc1ccsc1NC(=O)CN1CCN(S(=O)(=O)c2cc(Cl)ccc2Cl)CC1,7.41% (inactive),41.3
CC(Sc1nc2ccccc2c(=O)n1Cc1ccco1)C(=O)c1ccccc1 (centres undefined),11.8% (inactive),-5.88
O=C(NCCc1c[nH]c2ccccc12)C(=O)NCC1CCCO1 (centres undefined),2.06% (inactive),4.43
O=C(NC1CCCCC1)C1CCCN(S(=O)(=O)c2ccc(Br)s2)C1 (centres undefined),0.705% (inactive),2.95
CCCCCC1CCC(c2nnc(SCC(C)=O)o2)CC1 (centres undefined),10.7% (active),-6.19
COc1ccc2[nH]c(C)c(CCN(Cc3cccs3)C(=S)Nc3ccccc3OC)c2c1,12.3% (inactive),16.6
O=Cc1cn(Cc2ccccc2)nc1-c1cccnc1,0.945% (inactive),1.14
Cc1ccc(Nc2ccccc2N)cc1,78% (active),27.6
O=C1Nc2ccccc2C12Nc1ccccc1S2 (centres undefined),6.3% (inactive),-0.645
CCN1C(=O)/C(=C2/Sc3ccccc3N2CCCS(=O)(=O)O)SC1=S,1.02% (inactive),-10.6
COc1ccc(C(=O)Nc2cccc(S(C)(=O)=O)c2)cc1,7.34% (inactive),2.69
O=C(OCC1O[C@@H](OC(=O)c2cc(O)c(O)c(O)c2)[C@@H](OC(=O)c2cc(O)c(O)c(O)c2)[C@@H](OC(=O)c2cc(O)c(O)c(O)c2)[C@@H]1OC(=O)c1cc(O)c(O)c(O)c1)c1cc(O)c(O)c(O)c1 (some centres undefined),0.427% (inactive),-40.5
COc1ccccc1CNC(=O)Cn1cc2c(n1)CCCC2,15.2% (active),6.76
C/C(=N\NC(=O)c1ccc(NS(=O)(=O)c2cccs2)cc1)c1ccc2ccccc2c1,20.7% (inactive),-14.3
CC(=O)n1c(C=Nc2ccccc2)c(O)c2ccccc21,6.01% (inactive),-16
CCOC(=O)NNC(=O)c1ccc(Cl)cc1,2.34% (inactive),8.61
C=CCn1c(CCNC(=O)c2ccccc2F)nnc1SCC(=O)Nc1ccc(OC)cc1,1.65% (inactive),10.4
CCCN(CCC)C(=S)Nc1cc(C(=O)OC)ccc1C(=O)OC,12.3% (inactive),-2.2
COCCCNCCOCCOc1ccc(Cl)cc1Br,5.65% (inactive),4.08
COc1ccc(-c2nc(N)sc2C2(O)C(=O)Nc3c(Br)cc(F)cc32)cc1OC (centres undefined),1.66% (inactive),-1.9

SMILES,% cells with GFP-LC3 spots,toxicity [%]
O=C(O)COc1ccc(/C=N/O)cc1Br,17% (inactive),9.84
CC/C(=N/Nc1ccccc1)c1cnnc(SC)n1,1.72% (inactive),-12.6
O=C(c1ccc(-n2cnnn2)cc1)N1CCN(C(c2ccccc2)c2ccccc2)CC1,1.42% (inactive),13.6
CCCN1CC=C2C(C#N)=C(N)C(C#N)(C#N)C(c3cc(OC)ccc3OC)C2C1 (centres undefined),99.7% (active),9.7
Cc1ccc(S(=O)(=O)N2CCCC2C(=O)OCc2nc3sc(C)c(C)c3c(=O)[nH]2)cc1 (centres undefined),7.41% (inactive),2.2
CSc1nc2ccccc2cc1/C=C(\C#N)c1ccc(Cl)cc1Cl,26.9% (active),3.92
C/C(Cc1ccccc1)=N\NC(=O)CNC(=O)c1cccc(Br)c1,6.35% (inactive),7.09
O=C(/C=C/c1cn(-c2ccccc2)nc1-c1ccc2c(c1)OCCO2)NCCCN1CCOCC1,1.77% (inactive),-8.43
CN(C)c1ccc(NC(=O)CSc2n[nH]c(-c3ccco3)n2)cc1,5.18% (inactive),-4.21
O=C(CSc1nc2ccccc2c(=O)n1CCCO)N1CCc2ccccc21,7.69% (inactive),-0.286
COc1ccc(Nc2cc(C)nc(-n3nc(C)cc3C)n2)cc1,1.92% (inactive),48.3
CC1(C)C2CCC1(C)C(OC(=O)c1ccc(O)cc1)C2 (centres undefined),19.1% (inactive),2.39
Cc1c(CN2CCC(CO)(CCOc3ccccc3)CC2)[nH]c2ccc(Cl)cc12,14.1% (inactive),-12.9
O=[N+]([O-])/C(N=Nc1ccccc1)=N\Nc1ccccc1,16.1% (inactive),8.32
Cc1ccc(NC(=O)NC2CCCCC2)cc1S(=O)(=O)N1CCOCC1,9.14% (inactive),-3.67
CC(Oc1ccc(F)cc1F)C(=O)/C=C/N(C)C (centres undefined),6.77% (inactive),7.51
N=c1c2c(-c3ccccc3)c(-c3ccccc3)n(Cc3ccccc3)c2ncn1CCCO,32% (active),9.38
Cc1occc1C(=O)N1CCCc2ccccc21,12.6% (inactive),-3.33
CNS(=O)(=O)c1ccc(NC(=O)C2CC(=O)N(c3ccc(Cl)cc3)C2)cc1 (centres undefined),8.63% (inactive),-13.2
Cc1ccc(NC(=O)CN(C)Cc2ccc(F)cc2)c([N+](=O)[O-])c1,5.2% (inactive),3.98
COc1ccc(C2c3c(C)nn(-c4ccccc4)c3NC(=O)N2c2ccccc2)cc1 (centres undefined),11% (inactive),17.6
O=C(CN1C(=O)/C(=C/c2ccccc2F)Sc2ccccc21)NCc1cccnc1,0.409% (inactive),-0.091

SMILES,% cells with GFP-LC3 spots,toxicity [%]
CN(C)/N=C/c1cc(Cl)cc([N+](=O)[O-])c1O,9.47% (inactive),-11.7
Cc1ccc(N=Cc2c(O)n(-c3nccs3)c(=O)c3ccccc23)c(C)c1,60% (active),-7.63
Clc1cc(-c2ccc(/C=N/n3cnnc3)o2)ccc1Br,8.69% (inactive),20.9
CC(C)(C)CC(C)(C)NCC(O)COCCOc1ccc(Br)cc1 (centres undefined),10.9% (inactive),5.37
Cc1cc(C(=O)N/N=C/c2ccc(O)c([N+](=O)[O-])c2)c(C)n1-c1ccc(F)cc1,6.11% (inactive),2.16
CC(=O)N/C(=C/c1ccc(Cl)cc1)C(=O)NCCc1c[nH]c2ccccc12,1.94% (inactive),-16.7
COc1ccc(C)c(Cn2c(-c3nonc3N)nc3ccccc32)c1,25% (active),49.2
CCOC(=O)c1cc(NC(=O)c2ccc(Cl)cc2)c(=O)oc1-c1ccccc1,15.9% (active),-0.561
Cc1ccc(CC(=O)Nc2cccc(C#N)c2)cc1,1.19% (inactive),-8.28
CCOC(=O)/C(C#N)=C/c1cn(CCC(=O)O)nc1-c1ccc(Br)cc1,0.855% (inactive),-6.28
O=C(O)CCC(=O)Nc1nc2ccc([N+](=O)[O-])cc2s1,6.76% (inactive),11.6
COc1ccc2c(c1)CCc1c(C(=O)Nc3c(C)n(C)n(-c4ccccc4)c3=O)noc1-2,10.1% (inactive),17.1
COc1ccc(N=Cc2c(O)[nH]c3ccccc23)cc1OC,20.4% (inactive),0.85
CCOC(=O)c1[nH]c2c(c1C)C(=O)CC(c1ccc(N(C)C)cc1)C2 (centres undefined),2.24% (inactive),-7.4
COC(=O)c1sc(N)c(C(=O)OC)c1COC(=O)CNS(=O)(=O)c1ccc(C)cc1,2.17% (inactive),-4.43
O=C(Cc1cccc2ccccc12)Nc1ccc2oc(-c3ccccc3)nc2c1,7.49% (inactive),12.1
COc1ccc(Nc2nc(-c3ccccc3)cs2)cc1,11.9% (inactive),-34.3
CCc1ccc(Oc2coc3cc(OC(=O)c4cc5ccccc5oc4=O)ccc3c2=O)cc1,1.87% (inactive),-5.27
COc1ccc(OC)c(C(=O)c2ccc(C(=O)N3CCN(Cc4csc(C)n4)CC3)cc2)c1,1.64% (inactive),6.76
CNc1nc2c(C)cccn2c(=O)c1C=Nc1ccc(OC)cc1,16.2% (inactive),19.6
C/C(=N/O)c1ccc(N2C(=O)C3C4C=CC(C3C2=O)C2C3C(=O)N(c5ccc(/C(C)=N/O)cc5)C(=O)C3C42)cc1 (centres undefined),11.7% (inactive),14.4
CN(c1ccccc1)S(=O)(=O)c1cc(C(=O)OCC(=O)N2CCN(C(=O)c3ccco3)CC2)ccc1Cl,11.3% (active),-3.57

SMILES,% cells with GFP-LC3 spots,toxicity [%]
c1ccc(C2c3[nH]c4ccccc4c3CCN2Cc2cccn2-c2cccnc2)nc1 (centres undefined),1.12% (inactive),-2.12
O=C(CSc1ncnc2c1nnn2Cc1ccc(F)cc1)NC1CCCC1,19.5% (inactive),3.4
Cc1ccc2nc(SCc3nnc(-c4ccccc4[N+](=O)[O-])o3)c(C#N)cc2c1,85.6% (active),21.6
O=C(Cc1ccc(Cl)cc1)NCc1nc(-c2ccccc2)no1,1.76% (inactive),18
COc1ccc(OC)c(N=Cc2c(O)[nH]c3ccccc23)c1,30.3% (active),10.8
CCN(CC(=O)NCCc1ccccc1)S(=O)(=O)c1ccccc1,12% (inactive),29.2
O=C(OCC(=O)N1CCN(C(=O)c2ccco2)CC1)c1ccccc1Cc1ccccc1,7.07% (inactive),4.3
Cc1cc(C(=O)N/N=C/c2cc([N+](=O)[O-])cc(C)c2O)n[nH]1,6.01% (inactive),8.83
O=c1c2ccccc2nc(CSc2nnnn2-c2ccccc2)n1-c1ccccc1,39.8% (active),-13.7
C=CCC(C(=O)c1ccccc1)[N+](C)(C)CC=C (centres undefined),2.53% (inactive),-14.3
COCCN(CCOC)C(=S)Nc1ccccc1Cl,8.84% (inactive),-8.3
CC(Oc1ccccc1F)C(=O)NN (centres undefined),38% (active),3.88
CCCCN1C(=O)/C(=C/C=C2/C=Cc3ccccc3N2CC)SC1=S,36.6% (active),17.1
Cc1ccc(Nc2nnc(SCc3ccccc3)s2)cc1,12.4% (inactive),-2.65
COc1ccc(-c2csc(Nc3ccc(O)cc3)n2)cc1,16.2% (active),17.3
CCc1nnc(NS(=O)(=O)c2ccc(NC(=S)NC(=O)/C=C/c3cccs3)cc2)s1,5.75% (active),7.01
COc1ccc(C(=O)Nc2ccc(F)cc2F)cc1,8.35% (inactive),1.69
CCc1ccc(NC(=O)Cn2nc(C)c([N+](=O)[O-])c2C)cc1,13.4% (active),38.8
CNc1nccc(-c2ccc(Cl)cc2)c1C#N,0.668% (inactive),-6.73
CCOc1ccccc1C(=O)NCc1ccco1,3.98% (inactive),-2.98
CCOC(=O)c1sc(NC(=O)CSc2nc(O)c(Cc3ccccc3)c(=O)[nH]2)nc1C,4.28% (inactive),-1.5
